# Compounds with a hit are over-represented: about 6.5% of the library has one in this group of screens.
# Autofluor 339: intrinsic fluorescence of library compounds, ex339/em460 – biochemical, MLSMR library, data from DPM-DC assay, artefact control, profiling panel. compound autofluorescence, ex339/em460 nm, NADH buffer; stronger effect = higher value; 1 = no-compound wells, NADH background. fluorescence fold increase at 10 µM. 65,000 tested, 5.5% active;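 active means at 10 µM, mean starting fluorescence two-fold or more over control wells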;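 further: signal is the first read of a kinetic run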
# NADH coupling: inhibitors of PK/LDH coupling enzymes, profiling panel, artefact control, biochemical, MLSMR library; IC50, µM (top dose mostly 10 µM), for inactives: at the highest dose inhibition; coupled PK/LDH NADH assays, four targets; 65,000 tested, 0.02% active;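 active means single-dose screening hits from any of four coupled enzyme assays that gave an IC50 when retested across doses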;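 further: the DPM-DC format reads NADH fluorescence rather than 340 nm absorbance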
# Spn DPM-DC inh: S. pneumoniae DPM-DC inhibitors, primary screen, biochemical, PK/LDH-coupled NADH fluorescence | AID 556, 2006 | purified DPM-DC | calls only at 10 µM | 65,000 tested, 0.49% active;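 active means the 320 compounds with the highest percent inhibition in the single-dose primary screen, excluding strongly autofluorescent ones, cut at about 32% in these data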;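 further: kinetic rate of NADH fluorescence loss reporting ADP formed by the decarboxylase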
# Spn MK inh: S. pneumoniae MK inhibitors, primary screen, biochemical, PK/LDH-coupled NADH absorbance; 65,000 tested, 0.48% active; purified MK, PK/LDH-coupled NADH absorbance 340 nm; inhibition, % at 10 µM; mevalonate kinase [Streptococcus pneumoniae D39];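 active means ranked among the strongest by inhibition in the single 10 µM screen, a fixed top-ranked set picked for dose follow-up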
# A340 absorber: compound light absorbance at 340 nm, profiling panel, artefact control, biochemical, MLSMR library, data from PS, PMK, MK assays; compound absorbance at 340 nm, fold over control; AID 708, 2007; 65,000 tested, under 10 active; fold change at 10 µM;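 active means at 10 µM dose, initial 340 nm absorbance at least 2 fold that of control wells; inactive means change under 2 fold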;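 further: initial absorbance extrapolated from kinetic A340 decline of NADH oxidation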
# PMK inhibit: S. pneumoniae PMK inhibitors, primary screen, biochemical, mevalonate pathway, pilot trial included; AID 539, 2006; 65,000 tested, 0.49% active; phosphomevalonate kinase (Streptococcus pneumoniae D39); purified PMK, PK/LDH-coupled NADH absorbance 340 nm; inhibition, % at 10 µM;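 active means top-ranked compounds by inhibition in the single 10 µM screen, taking a fixed number of the strongest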;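 further: 0% = full reaction with DMSO carrier and 100% = background rate without enzyme reaction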
# Numbers without * were called inactive; i = inactive; . = no result given; + = active, no number.
SMILES,Autofluor 339,NADH coupling,Spn DPM-DC inh,Spn MK inh,A340 absorber,PMK inhibit
O=C(NCc1cn2ccccc2n1)c1ccc(Br)o1,1.1,4%,i,3,1,8
Cc1ccc(-c2nn(CC(=O)NCCN3CCOCC3)c(=O)c3ccccc23)cc1,1.1,3%,i,3,1.1,6
COC(=O)c1cc(CSc2nnc(NC3CCCCC3)s2)oc1C,1.1,7%,i,3,1,17
CC(CCc1ccccc1)NC(=O)c1ccncc1 (stereo not given),1.1,3%,i,0,1.1,10
COCCNc1oc(-c2ccc(Cl)cc2)nc1C#N,2.4*,5%,.,0,1.1,10
Cc1ccc2[nH]c3c(NCc4ccco4)ncnc3c2c1,3.8*,3%,.,4,1.1,1
CCOc1ccc(C(=O)O)cc1OC,0.62,17%,+,1,1,10
CCOc1cccc(C(=O)Nc2cccc(-c3nnc(-c4ccccc4)o3)c2)c1,1.1,6%,i,10,1.1,8
Cc1ccc2cc3c(NC(=O)CC(C)C)nn(C)c3nc2c1,2,6%,i,15,1,0
CC(=O)c1cccc(NC(=O)N2CCCC2C(=O)NC2CCCCC2)c1 (stereo not given),1.1,5%,i,0,1,14
CCCC(C(=O)NC1CCCC1)N(CCCN1CCOCC1)C(=O)c1snc(C(N)=O)c1N (stereo not given),2.2*,10%,i,0,1,11
COC(=O)c1cc(-c2c(C)oc3cc(OC)ccc3c2=O)c(C)o1,1.1,9%,i,8,1,19
Cc1nnc(SCc2ccc(Cl)cc2)n1CC1CCCO1 (stereo not given),1,5%,i,5,1.1,7
O=c1[nH]c(-c2cccnc2)nc2ccccc12,1.1,1%,i,0,1,3
CC(C)Cn1nc(NS(=O)(=O)c2ccccc2)c2cc3ccccc3nc21,1.2,1%,i,2,1,0
COc1ccc2cc(CN(Cc3cccnc3)S(=O)(=O)c3ccccc3)c(=O)[nH]c2c1,2*,11%,i,7,1.1,11
O=C(c1ccc(S(=O)(=O)N2CCCC2)cc1)N1CCCc2ccccc21,1.1,4%,i,3,1,7
CCOC(=O)c1[nH]c2cc(OC)c(OC)cc2c1NC(=O)c1ccc2c(c1)OCO2,1.2,6%,i,3,1.2,14
CN1C(=O)c2ccccc2C(C(=O)O)C1c1cccc(F)c1 (stereo not given),1,5%,i,0,1,16
O=C(CSc1nnc(-c2csc3c2CCCC3)o1)Nc1ccccc1,1.1,7%,i,13,1,0
O=C(C1CCN(c2ccc(N3CCOCC3)nn2)CC1)N1CCN(c2ccc(F)cc2)CC1,4.8*,8%,.,2,1,14
CN(Cc1ccccc1)Cc1nc2c([nH]1)c(=O)n(C)c(=O)n2C,1.1,5%,i,0,1.1,14
O=C(CSc1nnnn1-c1cccnc1)NCc1cccs1,1.1,5%,i,1,1,14
COc1ccc2nc(-c3ccccc3)[nH]c2c1,2.3*,4%,.,6,1.1,1
COc1cccc(C2C3=C(CCCC3=O)Nc3nc4ccccc4n32)c1OC (stereo not given),5*,8%,.,7,1.1,9
SMILES,Autofluor 339,NADH coupling,Spn DPM-DC inh,Spn MK inh,A340 absorber,PMK inhibit
Cc1c(C)c2cc(Cl)c(O)c(CN3CCN(C)CC3)c2oc1=O,2.3*,4%,.,2,1.1,5
CCOc1cc(C2NC(=O)NC(O)(C(F)(F)F)C2C(=O)c2ccc(OC)cc2)ccc1O (stereo not given),1,4%,i,8,1,3
CC(=O)c1cc2c(cc1NC(=O)CCc1ccccc1)OCO2,2.3*,13%,i,19,1,9
CCCCc1nc(N2CCOCC2)c(C#N)c2c1COC(C)(C)C2,2.3*,6%,.,3,1,9
Cn1c(=O)c2c3c(sc2n2c(SCC(=O)c4ccc(Cl)cc4)nnc12)COC(C)(C)C3,1,2%,i,0,0.97,10
CC(=O)c1cccc(N(C(=O)c2ccco2)C(C(=O)NC2CCCC2)c2ccncc2)c1 (stereo not given),1.1,8%,i,7,0.99,18
COc1ccc2nc(NC(=O)C(NS(=O)(=O)c3cccs3)C(C)C)sc2c1 (stereo not given),1.1,1%,i,0,1,11
COC(=O)Nc1c(-c2ccccc2)nc2ccc(C)cn12,3.8*,9%,.,10,1.1,7
O=C(C1CCCN(S(=O)(=O)c2cccc3cccnc23)C1)N1CCc2ccccc21 (stereo not given),1.2,5%,i,4,1.1,11
N#Cc1nc(-c2ccccc2F)oc1NC1CCCCC1,2.1*,2%,.,3,1.1,0
Cc1csc2ncc(C(=O)Nc3cccc(C(F)(F)F)c3)c(=O)n12,1.4,10%,i,3,1.1,5
CCOc1cc(S(=O)(=O)NCc2ccccc2)ccc1F,1.1,3%,i,7,1,2
C=CCn1c(N)c(C(=O)OCCC)c2nc3ccccc3nc21,3.6*,10%,.,2,1.1,18
Cc1cc(OCCOCCN2CCCC2)ccc1C(C)C,1.1,14%,i,41*,1.1,2
CC1CCN(C(c2cc3cc4c(cc3[nH]c2=O)OCO4)c2nnnn2CC2CCCO2)CC1 (stereo not given),3.8*,12%,.,11,1.1,12
COc1ccc2cc(C(=O)NCc3ccco3)c(=Nc3ccc(C(=O)O)cc3)oc2c1,1.2,3%,i,6,1,7
CC(C)c1ccc2oc(-c3ccc(N)cc3)nc2c1,2.1*,9%,.,14,1.2,4
CC(C)c1ccc(-c2nc3c([nH]2)c(=O)n(C)c(=O)n3C)cc1,2.5*,14%,+,7,1,0
O=C(c1cc2nc(-c3ccccc3)cc(-c3ccccc3)n2n1)N1CCN(C(=O)c2ccco2)CC1,3.7*,9%,.,9,1.1,8
Cc1cc(C)n2nc(NCc3cccc(Br)c3)nc2n1,3.6*,10%,.,8,1.1,11

# Assay outcomes as filed in PubChem BioAssay.
